# Source: PubChem (National Center for Advancing Translational Sciences (NCATS))
# PNC inhibitor = inhibitors of perinucleolar compartment assembly; PC3M PTB-GFP, PNC prevalence imaging, 16 h; hits give low values; activity change (PNC), negative = inhibition, % at 10 µM; actives 3.1% (n = 140,000);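 active means readout at or below -70, meaning at least 70% loss of cells showing the perinucleolar compartment, a nuclear body marking cancer cells; inconclusive means readout between -30 and a set limit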;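 further: plate controls were DMSO wells for no effect and camptothecin positive control wells for full effect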
#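 Read-out is percentage of cells bearing a perinucleolar compartment, from automated 20x imaging of fixed, Hoechst-stained PC3M PTB-GFP cells. Cells were seeded 4 h, then exposed 16 h to compound (23 nl of library stock) in duplicate plates.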
# HPGD block = HPGD (human) dehydrogenase inhibition; P15428; purified HPGD, NADH fluorescence kinetic, PGE2 substrate; Potency, µM, for inactives: at the highest dose activity change, negative = inhibition, most hits filed as inhibitors; actives 4.3% (n = 150,000); AID 894; further: potency means the concentration at half of the fitted maximal effect
#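 NADH formation kinetics: reaction with 30 uM PGE2 and 1 mM NAD+ (final), 20 nM enzyme, Tris-HCl pH 8 with Tween 20, after 15 min compound preincubation at room temperature. Fluorescence change, last versus first of five reads.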
# ALDH1A1 block = blocks purified human ALDH1A1 activity | Purified ALDH1A1, NADH fluorescence, propionaldehyde substrate | Potency, µM (highest dose often 75.3 µM), without a hit: at the top dose activity, negative = inhibition, usual class: inhibitors | actives 7.3% (n = 220,000);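 further: potency means the concentration at half of the fitted maximal effect; plate controls were no enzyme wells and a reference inhibitor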
# Target sequence (P00352 whole entry, looked up): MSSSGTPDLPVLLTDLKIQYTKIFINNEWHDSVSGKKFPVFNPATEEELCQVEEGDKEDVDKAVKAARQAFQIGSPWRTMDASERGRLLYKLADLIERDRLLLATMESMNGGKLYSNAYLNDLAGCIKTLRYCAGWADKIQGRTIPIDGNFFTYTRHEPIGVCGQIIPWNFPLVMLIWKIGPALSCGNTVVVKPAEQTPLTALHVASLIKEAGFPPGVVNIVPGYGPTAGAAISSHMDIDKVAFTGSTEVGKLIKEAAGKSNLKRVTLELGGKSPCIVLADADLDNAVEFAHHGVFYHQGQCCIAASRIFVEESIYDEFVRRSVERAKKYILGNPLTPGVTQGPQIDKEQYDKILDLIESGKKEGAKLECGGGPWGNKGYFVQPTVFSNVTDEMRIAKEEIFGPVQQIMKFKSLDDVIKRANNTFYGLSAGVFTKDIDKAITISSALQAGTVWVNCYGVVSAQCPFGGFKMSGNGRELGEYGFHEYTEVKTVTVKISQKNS
# Numbers without * were called inactive; ? = inconclusive; / = not tested or not shown; [ ] = dose if it differs, or a comment. The list is not random: actives were taken first. Their share in the collection is about 11%. Unless noted, the call rests on the fitted dose curve; in most records, active means well fitted inhibition curve with a large enough effect (not every such curve was filed as active); inconclusive means small, poorly fitted or top-dose-only effect, or another doubt; inactive means no such curve, though single readings can be large or run the other way. Unless noted, on the % scale 0 is the no-effect control and ±100 the full control effect.
SMILES,PNC inhibitor,HPGD block,ALDH1A1 block
COc1ccc(-c2csc(Nc3cccnc3)n2)cc1,-24,-22%,28µM*
Cc1cc2nc(-c3ccc(SCC(=O)N4CCOCC4)nc3)[nH]c2cc1C,-89*,?,?
O=c1[nH]c(CN2CCC(c3nc4ccccc4s3)CC2)nc2sc3c(c12)CCC3,-4,-2%,-2%
COC(=O)CCn1nc(-c2ccc(C)cc2)c2ccccc2c1=O,/,/,-13%
Cc1ccc(-n2nc(C)c3c2OC(N)=C(C#N)C3c2ccncc2)cc1 (stereo unspecified),49,-7%,?
COc1cc(O)oc1C=Nc1ccc(Cl)cc1Cl,77,?,14µM*
Cn1c2c(c(=O)n(C)c1=O)C(C(F)(F)F)(C(F)(F)F)N=C(c1ccc(Cl)cc1)N2,30,-9%,12%
O=C(O)C1CCCN(S(=O)(=O)c2ccc3c(c2)OCCO3)C1 (stereo unspecified),/,/,0%
Cc1ccc(-c2cc(C(=O)N3CCCC3)no2)cc1,9,?,?
Cc1ccc(C(O)(C(=O)NNS(=O)(=O)c2ccc(C)cc2)c2ccc(C)cc2)cc1,-7,0%,-11%
Cc1cc(C)c(S(C)(=O)=O)c(Oc2ccccc2C)n1,59,28µM*,10%
CC1CCN(CC(O)COCCOc2ccc(Br)cc2)CC1 (stereo unspecified),-12,-4%,?
COCC(=O)NNS(=O)(=O)c1ccccc1[N+](=O)[O-],-2,-4%,3%
O=C(NCCCCCNC(=O)c1ccco1)c1ccco1,30,-14%,28µM*
O=c1nc2scc(-c3ccccc3)n2c2ccccc12,-23,-12%,0%
Cc1coc(C)c1C(=O)CC1(O)C(=O)N(Cc2ccccc2)c2ccccc21 (stereo unspecified),?,-27%,4.5µM*
O=C(CCCn1c(=O)c2sccc2n(CC(=O)NCc2ccco2)c1=O)NCc1ccco1,9,-5%,-5%
Cc1cc(N2CCC(C)CC2)nc(NCc2ccccc2)n1,27,-6%,?
CNc1cc(OC)c(C(=O)N[C@@H]2CCN(Cc3ccccc3)[C@H]2C)cc1Cl,/,-16%,1%
O=[N+]([O-])c1ccc(Oc2ccc(Oc3ccc(C(F)(F)F)cn3)cc2)nc1,/,/,-7%
Cc1ccccc1N/N=C1\CCCNC1=O,5,22µM*,10µM*
O=C(/C=C\Nc1ccc(Cl)cn1)c1ccc(Br)cc1,/,/,-1%
CCOC(=O)Cn1cc(C#N)c2cccc(CC)c21,/,/,-4%
CN1CC(=O)N(CC(=O)Nc2cc(Cl)cc(Cl)c2)C1=O,/,/,10µM*
CCOC(=O)c1ccc(NC(=O)CCSCCc2ccccn2)cc1,/,/,-5%
SMILES,PNC inhibitor,HPGD block,ALDH1A1 block
CCN(CC)c1ccc(C(=O)OCC(=O)N2CCN(c3ccccc3)CC2)cc1,-21,-1%,?
C1CCC2(CC1)C1=C(CCCC1)Nc1nnnn12,?,2%,28µM*
CCCN1Cc2cccc(C(=O)NC(CC(=O)OCC)c3ccc(C)cc3)c2C1=O (stereo unspecified),/,/,13µM*
O=[N+]([O-])c1cccc(C(=S)N2CCN(c3ccccc3)CC2)c1,39,22µM*,16µM*
Cc1onc(-c2c(F)cccc2Cl)c1C(=O)NCCO,/,/,-2%
CC1(C(=O)NCc2ccc(F)cc2)Oc2ccccc2NC1=O (stereo unspecified),/,/,9%
CCC(=O)N[C@@H]1Cc2ccccc2[C@@H](c2ccccc2)C1,/,-2%,-8%
Cc1cccc(NC(=O)c2ccccc2-c2ccccc2)c1,/,/,-5%
COc1ccc(CCn2c(=O)[nH]c3cc(C(=O)NCCc4ccccc4)ccc3c2=O)cc1OC,?,0%,14%
O=C(NC(Cc1c[nH]c2ccccc12)C(=O)N/N=C/c1cccc2ccccc12)c1cccs1 (stereo unspecified),-13,-24%,-7%
N#Cc1c(C(F)(F)F)cc(C2CC2)[nH]c1=O,-25,?,?
O=C1[C@H]2[C@H]3[C@H](O)[C@H](O)C/C(=N/OCc4ccccc4)[C@@H]3CC[C@@H]2C(=O)N1C1CCCCC1,/,/,5%[13.5 µM]
Cn1c(N)c(C(=O)c2cc(-c3ccccn3)nc3ccccc23)c(=O)[nH]c1=O,-14,-4%,3%
O=C(Cn1c(COc2ccccc2)nc2ccccc21)Nc1cc(Cl)cc(Cl)c1,-100*,1%,4%
Clc1ccccc1-c1nc(/C=N/N2CCOCC2)c2ccccn12,/,/,40µM*
Cc1oc(C(C)(C)C)cc1C(=O)N1CCN(C(c2ccccc2)c2ccccc2)CC1,/,/,8.9µM*
CCCc1cc(C(=O)NNC(=S)Nc2cccc(C)c2)cs1,-20,?,10µM*
Cn1cccc1Cc1nnc(SCC(=O)N2CCCc3ccccc32)n1-c1ccc(F)cc1,19,-3%,?
N#CC1=C(N)n2c(s/c(=C\c3ccco3)c2=O)=C(C#N)C1c1ccco1 (stereo unspecified),0,-24%,22µM*
Cc1ccc(N2CCN(/N=C/c3ccccc3[N+](=O)[O-])CC2)cc1,/,/,16µM*
O=C(Nc1ccccc1)c1cccc(N2C(=O)CCC2=O)c1,?,5%,?
CCCCNC(=O)CSc1nc2cc(OC)c(OC)cc2c(=O)n1Cc1ccc(OC)cc1,-21,-12%,2%
CC(Sc1nc(-c2ccccc2)cc(C(F)(F)F)n1)C(=O)NCc1ccco1 (stereo unspecified),-17,-11%,-9%
CC1(C)CC(=O)C(N=Nc2ccc(OC(F)F)cc2)=C(O)C1,/,/,1.4µM*
C[C@@]12CCC(=O)C=C1CC[C@@H]1[C@@H]2[C@H](O)C[C@]2(C)[C@@H]1CC[C@]2(O)C(=O)CO,/,-1%,-2%[20.9 µM]
SMILES,PNC inhibitor,HPGD block,ALDH1A1 block
COC(=O)c1sccc1NC(=O)COc1ccc(Cl)cc1Cl,53,-14%,-7%
Cc1cc2c(ncn2C)c(NS(=O)(=O)c2cc(Cl)ccc2Cl)c1C,?,1%,9%
COc1ccc(O)c(C(=O)c2cnn(-c3ccccn3)c2)c1,/,/,-3%
COc1ccc(C)cc1N(CC(=O)Nc1cccnc1)S(=O)(=O)c1ccc(C)cc1,/,/,-2%
COc1ccc(Oc2ncc3ncc(=O)n(C4CC4)c3n2)cc1,/,/,-9%
COc1ccc(NC(=S)NC(NC(=O)c2cccc3ccccc23)C(Cl)(Cl)Cl)c([N+](=O)[O-])c1 (stereo unspecified),-5,-13%,28µM*
N#C/C(=C\c1ccccc1[N+](=O)[O-])c1nc(C2CC2)cs1,43,-27%,10µM*
COCCNC(=S)N1CCOCC1,-14,-10%,7%
CO[C@@H](C(C)C)[C@@H](C)[C@@H]1OC(=O)C[C@@H]1O,/,/,2%[13.5 µM]
Clc1cccc(OCc2nc(-c3ccncc3)n[nH]2)c1,/,/,-1%
Cc1nnc(SCCN2CCOCC2)n1C,-11,-18%,?
Cc1ccc(N=C2CCCN2Cc2ccccc2)c(C#N)c1,59,1%,-10%
